SMILES strings stand for the structures. Active and inactive are the calls of the source.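 Rule for the calls, unless noted: active = fluorescence slope higher than the sample average by over 3 SD (cut at about -0.22 in these data, passing the limit was not always enough); inactive = the rest.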

The record followed here is PubChem BioAssay.

The nature of experiment [1]: inhibitors of TNFa-induced NFkB p65 translocation, primary screen, imaging, HUVEC, MLSMR starter and 10KST1 sets (AID 438;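 active = inhibition above 20% together with a positive visual image hit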;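 note: compound added about 3h40 before a 20 min TNFalpha stimulation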;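 for inhibition: signal is the nuclear over cytoplasmic p65 intensity ratio per well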). The note with it: HUVEC TNFa-induced p65 nuclear translocation; cell count: measured here: nuclei count (cytotoxicity indicator), at 2.08 µM; inhibition: at 2 µM, stronger effect = higher value, 0% TNFa-plus-vehicle, 100% no-TNFa wells.
A short description of experiment [2]: reduction of polyQ htt aggregates in cells – imaging, exon1htt(103Q)mCFP cells, high-content imaging, primary screen (AID 483;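 active = visual image review flags a hit and inhibition of aggregation exceeds 20%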;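 note: compound exposure lasted 3 days before fixation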;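 for nuclei count: percent of the per-plate median nuclei count of sample wells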). The note with it: exon1htt(103Q)mCFP cell line, aggregate imaging, at 2 µM; inhibition of aggregation: stronger effect = higher value; nuclei count: measured here: cell count, toxicity.
The nature of experiment [3]: endothelial E-selectin expression blockers – imaging, HUVEC, immunofluorescence, MLSMR starter and 10KST1 sets, primary screen (AID 487;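 active = visually confirmed hit in the image check and inhibition above 20%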;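 for inhibition: signal is fraction of cell area covered by stained E-selectin grains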;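 for nuclei count: 100% = median nuclei count of all wells on the same plate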). The note with it: HUVEC TNFalpha-induced E-selectin immunofluorescence imaging, at 2 µM; inhibition: stronger effect = higher value; nuclei count: measured here: cell number, toxicity.
In experiment [4] the target is Voltage-gated potassium channel subunit beta-2 (Rattus norvegicus) (UniProt P62483). The experiment in a line: inhibitors of rat Kvbeta2 reductase activity – biochemical, NADPH fluorescence, primary screen (AID 622).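 Note: slope of raw intensity against log time taken from 70 to 1610 s.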 The note with it: recombinant KvBeta, 4-cyanobenzaldehyde reduction, at 10 µM, stronger effect = higher value.
Chain of Voltage-gated potassium channel subunit beta-2 (Rattus norvegicus) (P62483 whole entry, looked up): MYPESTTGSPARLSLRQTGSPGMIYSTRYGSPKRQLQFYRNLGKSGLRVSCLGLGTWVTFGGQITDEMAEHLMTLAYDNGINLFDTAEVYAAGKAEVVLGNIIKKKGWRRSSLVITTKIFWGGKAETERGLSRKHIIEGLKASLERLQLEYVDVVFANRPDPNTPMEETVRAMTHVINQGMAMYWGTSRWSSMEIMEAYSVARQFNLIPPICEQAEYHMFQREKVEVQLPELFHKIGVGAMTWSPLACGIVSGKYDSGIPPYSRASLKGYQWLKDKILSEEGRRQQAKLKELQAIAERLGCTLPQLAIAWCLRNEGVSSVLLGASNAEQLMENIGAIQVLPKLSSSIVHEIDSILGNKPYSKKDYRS
Experiment [5] has the same target. The experiment in a line: enhancers of rat Kvbeta2 NADPH turnover – biochemical, NADPH fluorescence, primary screen (AID 623;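 active = NADPH fluorescence slope more negative than the mean of all samples by about 3 SD, 99.7% confidence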;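 note: fluorescence intensity change per second fitted from 20 to 320 s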). The note with it: Recombinant KvBeta, NADPH fluorescence decrease slope, 10 min; at 10 µM; stronger effect = lower value.
Experiment [6] addresses Alpha-2C adrenergic receptor (Homo sapiens) (UniProt P18825). The experiment in a line: compounds altering alpha2C-coupled GIRK flux – cell-based, HEK293 alpha2C/GIRK1/2, thallium flux, primary screen (AID 624;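 active = fluorescence slope after compound addition differing from the mean of all screened samples at 99.7% confidence, in either direction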;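 note: slope of fluorescence ratio to pre-addition baseline per second over 15 to 24 s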). The note with it: thallium flux BTC fluorescence, at 10 µM, actives lie on both sides.
Experiment [7] is described as follows: blockers of RIG-like receptor reporter activation – cell-based, Sendai virus stimulus, luciferase, 10K MLSCN set, TLR/RLR signaling modifier project, primary screen (AID 602276;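 active = inhibition at or above 50% at 10 µM; inactive = inhibition below 50%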;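 note: firefly luciferase from ISG56 promoter only with Renilla not read in this screen; 0% = Sendai virus plus DMSO and 100% = medium plus DMSO without virus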). The note with it: HEK293 RL24 IRF3 luciferase reporter, at 10 µM, stronger effect = higher value.
The nature of experiment [8]: TLR3 IRF3 reporter activation blockers – cell-based, poly I:C stimulus, luciferase, 10K MLSCN set, primary screen (AID 602277;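 active = inhibition of the reporter signal at or above 50%; inactive = inhibition below 50%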). The note with it: HEK293-TLR3 RL24 IRF3 luciferase reporter, at 10 µM, stronger effect = higher value.

Chain of Alpha-2C adrenergic receptor (Homo sapiens) (P18825 whole entry, looked up): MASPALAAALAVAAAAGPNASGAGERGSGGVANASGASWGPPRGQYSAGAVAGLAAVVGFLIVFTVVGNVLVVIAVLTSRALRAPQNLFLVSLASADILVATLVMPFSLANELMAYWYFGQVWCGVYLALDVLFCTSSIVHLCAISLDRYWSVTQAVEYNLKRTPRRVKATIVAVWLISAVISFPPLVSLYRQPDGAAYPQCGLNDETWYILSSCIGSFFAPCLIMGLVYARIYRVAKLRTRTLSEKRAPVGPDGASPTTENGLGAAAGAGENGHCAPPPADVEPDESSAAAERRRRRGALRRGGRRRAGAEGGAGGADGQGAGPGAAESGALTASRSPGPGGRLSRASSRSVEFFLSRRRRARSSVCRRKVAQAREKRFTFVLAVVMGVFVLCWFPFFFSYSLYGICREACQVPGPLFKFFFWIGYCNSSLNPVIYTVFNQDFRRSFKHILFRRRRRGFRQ

Regarding `N#CCOc1nc(N2CCOCC2)nc(N2CCOCC2)n1`, in experiment [1], the cell count worked out at 552. The inhibition in experiment [1] was -30.6% (inactive); in experiment [3], -10.4% (inactive); in experiment [7], 10.5% (inactive); in experiment [8], 18.6% (inactive). Moreover, in experiment [2], the inhibition of aggregation is 3% (inactive). The nuclei count in experiment [2] is 76.6%; in experiment [3], 100%. The fluorescence slope in experiment [4] is -0.287 (inactive). For the same compound, the NADPH fluorescence slope in experiment [5] was -4.5e-05 (inactive). Besides, the slope in experiment [6] was 0.00534 (inactive).

Consider `CCN(CC)CCCN1C(=O)C(O)=C(C(C)=O)C1c1cccc(OC)c1` (centres undefined), for which the cell count in experiment [1] is 468. For the same compound, the inhibition was 7.8% (inactive) in experiment [1], -142% (inactive) in experiment [3], 11.2% (inactive) in experiment [7] and 13.5% (inactive) in experiment [8]. Besides, the inhibition of aggregation in experiment [2] was 3.9% (inactive). Also, the nuclei count in experiment [2] turned out to be 97.3%; in experiment [3], 105%. Also, in experiment [4], the fluorescence slope is -0.367 (inactive). Further, the NADPH fluorescence slope in experiment [5] was -4.4e-05 (inactive). Moreover, the slope in experiment [6] was 0.00698 (inactive).

With `CCCNS(=O)(=O)c1ccc(OCC(=O)NCc2ccc3c(c2)OCO3)cc1`, the cell count in experiment [1] came to 434. Besides, the inhibition in experiment [1] is 1.7% (inactive); in experiment [3], -93.9% (inactive); in experiment [7], 12.8% (inactive); in experiment [8] it was 17.9% (inactive). Moreover, the inhibition of aggregation in experiment [2] is -1.9% (inactive). In addition, the nuclei count in experiment [2] is 108%; in experiment [3], 106%. The fluorescence slope in experiment [4] was -0.368 (inactive). The NADPH fluorescence slope in experiment [5] was -6.9e-05 (inactive). Besides, the slope in experiment [6] was 0.00408 (inactive).

On to `CCOC(=O)c1[nH]c(C)c(C(=O)NCc2ccccn2)c1C`, for which the cell count in experiment [1] was 664. Further, the inhibition in experiment [1] was -2.8% (inactive); in experiment [3], -173% (inactive); in experiment [7], 17.5% (inactive); in experiment [8], 14.1% (inactive). Also, the inhibition of aggregation in experiment [2] was -6.6% (inactive). Moreover, the nuclei count in experiment [2] worked out at 87.7%; in experiment [3], 114%. Moreover, the fluorescence slope in experiment [4] was -0.51 (inactive). The NADPH fluorescence slope in experiment [5] was -0.000223 (inactive). For the same compound, in experiment [6], the slope was 0.00562 (inactive).

Take `Cc1ccc(-n2nnnc2SCC(=O)Nc2c(C)n(C)n(-c3ccccc3)c2=O)cc1`: the cell count in experiment [1] amounted to 637. The inhibition in experiment [1] is -1.1% (inactive); in experiment [3], -18.7% (inactive); in experiment [7], -6.61% (inactive); in experiment [8] it was -12.3% (inactive). In experiment [2], the inhibition of aggregation is 4.2% (inactive). For the same compound, the results for the nuclei count in experiment [2] and in experiment [3] were 91.4% and 106%, respectively. Besides, the fluorescence slope in experiment [4] was -0.583 (inactive). For the same compound, the NADPH fluorescence slope in experiment [5] was -1.3e-05 (inactive). Besides, the slope in experiment [6] is 0.00453 (inactive).

Regarding `CCC1CCCN1Cn1cnc2c([nH]c3ccc(OC)cc32)c1=O` (centres undefined), the cell count in experiment [1] stood at 602. Also, the inhibition in experiment [1] is -7.6% (inactive); in experiment [3], -53.1% (inactive); in experiment [7] it was 11.1% (inactive); in experiment [8] it was 26.1% (inactive). For the same compound, the inhibition of aggregation in experiment [2] is 3.4% (inactive). Further, the nuclei count in experiment [2] was found to be 108%; in experiment [3], 86.2%. In addition, in experiment [4], the fluorescence slope was -0.396 (inactive). Besides, the NADPH fluorescence slope in experiment [5] is -1.1e-05 (inactive). In experiment [6], the slope is 0.0053 (inactive).

`COC(=O)c1cc(-c2c(C)oc3cc(O)ccc3c2=O)c(C)o1`: in experiment [1], the cell count was 609. Besides, the inhibition in experiment [1] was -2.2% (inactive); in experiment [3], -117% (inactive); in experiment [7], 4.96% (inactive); in experiment [8], 1.06% (inactive). The inhibition of aggregation in experiment [2] is -24% (inactive). Also, the results for the nuclei count in experiment [2] and in experiment [3] were 114% and 167%, respectively. Further, the fluorescence slope in experiment [4] is -0.129 (active). The NADPH fluorescence slope in experiment [5] was 2.7e-05 (inactive). Also, the slope in experiment [6] is 0.0074 (inactive).

For `Cc1cc(C)c2c(C)nn(C3CCCCC3)c2n1`, in experiment [1], the cell count is 318. The inhibition in experiment [1] is 1.7% (inactive); in experiment [3] it was 33.7% (inactive); in experiment [7], -18.5% (inactive); in experiment [8], -5.34% (inactive). Also, the inhibition of aggregation in experiment [2] was 27.2% (inactive). Moreover, the nuclei count in experiment [2] was 79.1%; in experiment [3], 86.7%. Also, the fluorescence slope in experiment [4] is -0.514 (inactive). Besides, in experiment [5], the NADPH fluorescence slope was 1.4e-05 (inactive). In addition, the slope in experiment [6] is 0.00644 (inactive).

In the case of `Cc1ccc(-c2nc3ncccc3o2)cc1NC(=O)c1ccco1`, the cell count in experiment [1] came to 317. The inhibition in experiment [1] was 0.6% (inactive); in experiment [3], -107% (inactive); in experiment [7], -1.98% (inactive); in experiment [8] it was 14.6% (inactive). The inhibition of aggregation in experiment [2] was -1.4% (inactive). Moreover, the nuclei count in experiment [2] and in experiment [3] was 102% throughout. Moreover, the fluorescence slope in experiment [4] is -0.429 (inactive). The NADPH fluorescence slope in experiment [5] is 2.8e-06 (inactive). Also, the slope in experiment [6] was 0.00563 (inactive).

Turning to `O=C(Nc1cccnc1)Nc1ccccn1`, the cell count in experiment [1] amounted to 571. The inhibition in experiment [1] was -4.3% (inactive); in experiment [3], -6.7% (inactive); in experiment [7], -5.87% (inactive); in experiment [8], 0.317% (inactive). In addition, the inhibition of aggregation in experiment [2] is 6.4% (inactive). The nuclei count in experiment [2] was found to be 106%; in experiment [3] it was 74.1%. Besides, the fluorescence slope in experiment [4] is -0.432 (inactive). Also, the NADPH fluorescence slope in experiment [5] was -4.6e-05 (inactive). The slope in experiment [6] was 0.00395 (inactive).

Regarding `COc1cccc(/C=N/n2c(C)nc3ccccc32)c1OC`, the cell count in experiment [1] came to 431. For the same compound, the inhibition in experiment [1] was 0.5% (inactive); in experiment [3] it was -27.6% (inactive); in experiment [7], -7.57% (inactive); in experiment [8], -59.7% (inactive). Also, in experiment [2], the inhibition of aggregation is 32.5% (active). Besides, the values for the nuclei count in experiment [2] and in experiment [3] were 84.3% and 123%, respectively. For the same compound, the fluorescence slope in experiment [4] was -0.391 (inactive). Besides, the NADPH fluorescence slope in experiment [5] was 3.2e-05 (inactive). For the same compound, in experiment [6], the slope was 0.00613 (inactive).

Regarding `CCCOC(=O)C1C2C=CC3(CN(c4cccc(Cl)c4)C(=O)C13)O2` (centres undefined), in experiment [1], the cell count turned out to be 743. In addition, the inhibition is -5.5% (inactive) in experiment [1], -55.3% (inactive) in experiment [3], 12.8% (inactive) in experiment [7] and 28.1% (inactive) in experiment [8]. For the same compound, the inhibition of aggregation in experiment [2] is -3.6% (inactive). Besides, the values for the nuclei count in experiment [2] and in experiment [3] were 95.4% and 116%, respectively. Also, the fluorescence slope in experiment [4] was -0.491 (inactive). The NADPH fluorescence slope in experiment [5] is 1.7e-05 (inactive). In experiment [6], the slope was 0.00748 (inactive).

On to `COc1ccc2c(c1)cc(C(=O)O)n2C`, for which the cell count in experiment [1] came to 773. Moreover, the inhibition is 4.2% (inactive) in experiment [1], -10.3% (inactive) in experiment [3], 11.6% (inactive) in experiment [7] and 23.7% (inactive) in experiment [8]. Also, the inhibition of aggregation in experiment [2] is -20.2% (inactive). In addition, the nuclei count in experiment [2] came out at 77.6%; in experiment [3] it was 128%. The fluorescence slope in experiment [4] was -0.393 (inactive). For the same compound, the NADPH fluorescence slope in experiment [5] was -6.4e-05 (inactive). The slope in experiment [6] is 0.00479 (inactive).

As for `COCCCNC(=O)c1ccccc1NS(=O)(=O)c1ccc(C)cc1`, the cell count in experiment [1] was determined as 369. In addition, the inhibition is -0.9% (inactive) in experiment [1], -66.6% (inactive) in experiment [3], 11.8% (inactive) in experiment [7] and 16.1% (inactive) in experiment [8]. For the same compound, the inhibition of aggregation in experiment [2] was -9% (inactive). Further, the values for the nuclei count in experiment [2] and in experiment [3] were 122% and 72.3%, respectively. For the same compound, in experiment [4], the fluorescence slope was -0.423 (inactive). The NADPH fluorescence slope in experiment [5] is -1.5e-05 (inactive). Further, in experiment [6], the slope is 0.00558 (inactive).
